PubChem BioAssay
The source made the active and inactive calls. Unless noted, no rule for the calls is given here.

Key:
[1] = A549 cell viability effects, profiling panel, calcein-AM fluorescence, 48 h, basal (AID 1162); settings: higher = more signal; also: test concentration not given here
[2] = adipocyte viability effects, profiling panel, cell-based, 3T3-L1 adipocytes, calcein-AM fluorescence, 48 h, basal (AID 1163); settings: 3T3-L1 adipocytes viability, higher = more signal; also: test concentration not given here
[3] = HepG2 cell viability effects, profiling panel, calcein-AM fluorescence, 48 h, basal (AID 1164); settings: higher = more signal; also: test concentration not given here
[4] = MM1S cell viability effects, profiling panel, calcein-AM fluorescence, 48 h, basal (AID 1165); settings: higher = more signal;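 also: viability of MM1S multiple myeloma cells under basal unstimulated conditions; test concentration not given here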
[5] = basal RPMI8226 viability, no added stimulus, profiling panel, cell-based, calcein-AM fluorescence, 48 h, PK04 Diversity Set (AID 1166); settings: RPMI8226 myeloma viability, higher = more signal;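 also: cells grown under basal conditions without added stimulus; test concentration not given here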
[6] = basal HepG2 mitochondrial membrane potential changes, profiling panel, cell-based, JC-1 fluorescence, 24 h, 100 nL compound (AID 1167); settings: higher = more signal; also: test concentration not given here
[7] = basal 3T3-L1 adipocyte mitochondrial potential changes, profiling panel, cell-based, JC-1 fluorescence, 3T3-L1 adipocytes, 24 h, 100 nL compound (AID 1168); settings: JC-1 mitochondrial fluorescence, higher = more signal, called active from +8 up or from −8 down; also: test concentration not given here
[8] = basal RPMI8226 mitochondrial membrane potential changes, profiling panel, cell-based, JC-1 fluorescence, 24 h, 100 nL compound (AID 1169); settings: RPMI8226 myeloma, JC-1 mitochondrial potential fluorescence, higher = more signal; also: test concentration not given here
[9] = basal MM1S mitochondrial membrane potential changes, profiling panel, cell-based, JC-1 fluorescence, 24 h, 100 nL compound (AID 1170); settings: higher = more signal; also: test concentration not given here
[10] = A549 lung cancer cell viability effects, profiling panel, resazurin fluorescence, 24 h, PK04 Diversity Set (AID 1171); settings: higher = more signal, called active from +8 up or from −8 down; also: test concentration not given here
[11] = HepG2 liver cancer cell viability effects, profiling panel, resazurin fluorescence, 24 h, PK04 Diversity Set (AID 1172); settings: higher = more signal; also: test concentration not given here
[12] = basal S. cerevisiae growth modulation, no modifier, primary screen, OD600, strain BY4716, 24 h, basal condition (AID 1173); settings: OD600, 24 h, higher = more signal, called active from +8 up or from −8 down
[13] = MM1S myeloma cell viability, profiling panel, resazurin fluorescence, basal, 24 h, PK04 Diversity Set (AID 1174); settings: higher = more signal, called active from +8 up or from −8 down;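 also: MM1S multiple myeloma cell line; test concentration not given here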
[14] = biological target: Dihydroorotate dehydrogenase (quinone), mitochondrial (Plasmodium falciparum (isolate 3D7)) (UniProt Q08210); experiment: PfDHODH enzyme inhibitors, primary screen, biochemical, C-terminal His tag, absorbance 600 nm (AID 1175); settings: DCIP absorbance 600 nm, higher = more signal, called active from +8 up or from −8 down;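 also: recombinant parasite enzyme with a five histidine tag at its C terminus; test concentration not given here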
Sequence of Dihydroorotate dehydrogenase (quinone), mitochondrial (Plasmodium falciparum (isolate 3D7)) (Q08210 whole entry, looked up): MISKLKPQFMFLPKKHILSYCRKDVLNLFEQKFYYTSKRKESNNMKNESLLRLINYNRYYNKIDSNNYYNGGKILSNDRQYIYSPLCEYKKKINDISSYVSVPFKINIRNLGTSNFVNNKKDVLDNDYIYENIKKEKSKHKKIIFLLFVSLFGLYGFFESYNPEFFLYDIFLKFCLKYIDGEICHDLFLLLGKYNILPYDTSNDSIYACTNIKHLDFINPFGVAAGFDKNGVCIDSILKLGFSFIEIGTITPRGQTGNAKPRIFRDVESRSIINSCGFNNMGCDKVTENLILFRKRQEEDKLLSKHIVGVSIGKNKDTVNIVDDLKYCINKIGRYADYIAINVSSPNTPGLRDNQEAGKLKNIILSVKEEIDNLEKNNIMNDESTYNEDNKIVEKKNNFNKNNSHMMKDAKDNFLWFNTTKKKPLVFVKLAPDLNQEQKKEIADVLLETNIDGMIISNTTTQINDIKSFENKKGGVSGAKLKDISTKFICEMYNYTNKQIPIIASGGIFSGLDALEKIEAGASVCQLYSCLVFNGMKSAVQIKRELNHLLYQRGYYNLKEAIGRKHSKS

[15] = P. aeruginosa biofilm formation inhibitors, primary screen, strain PAO1, LB-PBS medium, absorbance 600 nm (AID 1176); also: test concentration not given here; settings: P. aeruginosa PAO1 growth/biofilm, A600, 12 h; higher = more signal
[16] = S. cerevisiae RM11-1a growth modifiers, primary screen, strain RM11-1a, OD600, basal, 24 h (AID 1177); settings: OD600, 24 h, higher = more signal, called active from +8 up or from −8 down;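 also: cultures grown under basal conditions with no added stressor; test concentration not given here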
[17] = E. coli acrAB mutant growth effects, primary screen, E. coli filamentation inducers, strain DRC39, OD650, 24 h (AID 1178); settings: higher = more signal, called active from +8 up or from −8 down;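 also: growth measured as culture turbidity by optical density at 650 nm; test concentration not given here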
[18] = E. coli acrAB mutant growth effects, primary screen, E. coli filamentation inducers, strain DRC39, OD650, 48 h (AID 1179);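 also: screen aims at cell division blockers that make cells filament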; settings: E. coli DRC39 delta-acrAB growth, higher = more signal, called active from +8 up or from −8 down
[19] = RPMI8226 myeloma cell viability, profiling panel, resazurin fluorescence, basal, 24 h, PK04 Diversity Set (AID 1180); settings: higher = more signal;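 also: RPMI8826 multiple myeloma cell line at 5000 cells per well; test concentration not given here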
[20] = biological target: E3 ubiquitin-protein ligase XIAP (Homo sapiens) (UniProt P98170); experiment: XIAP binders, primary screen, biophysical, small-molecule microarray, fluorescence 635 nm (AID 1181); settings: small-molecule microarray binding, higher = more signal;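 also: score merges 667 nm emission and signal to noise over triplicate slides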
Sequence of E3 ubiquitin-protein ligase XIAP (Homo sapiens) (P98170 whole entry, looked up): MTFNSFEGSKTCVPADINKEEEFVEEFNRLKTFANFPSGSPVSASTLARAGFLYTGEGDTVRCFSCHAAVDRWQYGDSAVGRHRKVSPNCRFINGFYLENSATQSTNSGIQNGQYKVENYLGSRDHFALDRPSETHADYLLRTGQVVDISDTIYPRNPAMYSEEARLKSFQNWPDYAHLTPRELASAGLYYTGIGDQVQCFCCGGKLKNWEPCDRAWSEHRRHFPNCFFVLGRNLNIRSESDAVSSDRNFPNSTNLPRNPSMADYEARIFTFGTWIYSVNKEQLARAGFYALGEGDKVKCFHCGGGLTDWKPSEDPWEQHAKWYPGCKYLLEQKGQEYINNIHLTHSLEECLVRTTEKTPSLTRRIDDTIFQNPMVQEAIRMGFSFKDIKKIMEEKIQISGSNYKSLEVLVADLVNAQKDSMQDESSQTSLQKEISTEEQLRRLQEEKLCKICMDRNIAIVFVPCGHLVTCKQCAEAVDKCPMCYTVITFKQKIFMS

SMILES | z-score [1] | z-score [2] | z-score [3] | z-score [4] | z-score [5] | z-score [6] | z-score [7] | z-score [8] | z-score [9] | z-score [10] | z-score [11] | z-score [12] | z-score [13] | composite z-score [14] | z-score [15] | z-score [16] | z-score [17] | z-score [18] | z-score [19] | composite z-score [20]
CCOc1ccc(N2C(=O)CSC2c2cccc([N+](=O)[O-])c2)cc1 (stereo not given) | 1.77 | -0.704 | 1.1 | -0.119 | -0.804 | 1.61 | 0.989 (inactive) | -0.127 | -0.288 | 0.0421 (inactive) | 0.296 | 0.269 (inactive) | -0.0959 (inactive) | -0.274 (inactive) | -0.0902 (inactive) | 0.791 (inactive) | 0.754 (inactive) | 0.908 (inactive) | -0.0239 | -0.183
CC(C)OC(=O)C=C1C[C@@H](c2cccc(Cl)c2)O[C@@H](c2cccc(Cl)c2)O1 | -1.2 | -0.0201 | -0.822 | -1.97 | -0.66 | -0.46 | 0.843 (inactive) | 0.0432 | -1.51 | 0.146 (inactive) | -0.307 | -2.84 (inactive) | 0.147 (inactive) | -0.516 (inactive) | 0.959 (inactive) | -0.587 (inactive) | -0.581 (inactive) | 0.323 (inactive) | -1.03 | 0.0307
COc1ccc([Si](C)(C)[C@@H]2[C@@H](CC(=O)N3CCC[C@H]3CO)O[C@]3(C(=O)N(Cc4cccc(I)c4)c4ccccc43)[C@H]2C)cc1 | -1.08 | 1.24 | -2.59 | -2.92 | -4.52 | -0.646 | -0.0158 (inactive) | -1.08 | -1.48 | -3.17 (inactive) | -2.43 | -0.91 (inactive) | -3.49 (inactive) | 0.447 (inactive) | 0.483 (inactive) | 1.07 (inactive) | -1 (inactive) | -1.05 (inactive) | -4.92 | 0.189
COc1cc2c(cc1OC)CN(C(=O)[C@H]1[C@@H]3C(=O)O[C@@H](c4ccccc4)[C@@H](c4ccccc4)N3[C@@H](c3ccccc3OCCO)[C@]13C(=O)Nc1ccc(C#CCCO)cc13)CC2 | 0.228 | -0.538 | -0.368 | -0.217 | -0.33 | -0.641 | 0.451 (inactive) | -0.377 | -0.96 | 0.426 (inactive) | 0.51 | 1.69 (inactive) | -0.442 (inactive) | 0.749 (inactive) | 1.54 (inactive) | 3.11 (inactive) | -0.456 (inactive) | -0.542 (inactive) | -0.0397 | -0.152
CCCC1(C(=O)OC)C=C2C(=C(c3ccccc3)C(=O)C2C)CN1 (stereo not given) | -1 | -0.446 | -0.5 | 0.136 | -1.14 | 0.0027 | -1.23 (inactive) | -0.198 | -0.949 | -0.42 (inactive) | -0.913 | 0.629 (inactive) | -1.85 (inactive) | -1.68 (inactive) | 0.246 (inactive) | -0.0834 (inactive) | -0.0785 (inactive) | -0.181 (inactive) | -0.77 | 0.192
CCCCCCc1nc(-c2ccc(-c3ccc(Cl)c(Cl)c3)o2)c(C)c2c1[Si](C(C)C)(C(C)C)OC2 | -2.55 | 0.438 | -1.55 | -3.25 | -4.25 | -3.26 | 0.113 (inactive) | -0.977 | -1.68 | -0.312 (inactive) | -0.865 | -4.18 (inactive) | -2.84 (inactive) | -2.2 (inactive) | 0.668 (inactive) | -0.721 (inactive) | -0.0618 (inactive) | -0.616 (inactive) | -1.42 | -0.113
COC(=O)C(CC#Cc1ccc2c(c1)[C@]1(C(=O)N2)[C@H](c2ccccc2OCCO)N2[C@H](c3ccccc3)[C@H](c3ccccc3)OC(=O)[C@H]2[C@@H]1C(N)=O)C(=O)OC | -0.387 | 0.395 | -4.39 | -3.38 | -4.56 | -2.46 | 3.28 (inactive) | -1.18 | -2.09 | -1.01 (inactive) | -1.55 | 0.858 (inactive) | -9.28 (active) | -2.77 (inactive) | 1.18 (inactive) | 1.77 (inactive) | -0.0371 (inactive) | -0.156 (inactive) | -7.42 | 0.0223
C=CCNC(=O)[C@H]1[C@@H]2C(=O)O[C@@H](c3ccccc3)[C@@H](c3ccccc3)N2[C@@H](c2ccc(O)cc2)[C@]12C(=O)Nc1ccc(C#CCCO)cc12 | 0.838 | -0.655 | 0.122 | 0.994 | 0.168 | -0.757 | 0.651 (inactive) | -0.873 | -0.723 | 0.437 (inactive) | 1.13 | 0.189 (inactive) | 1.16 (inactive) | 0.0992 (inactive) | -0.42 (inactive) | 0.957 (inactive) | 0.516 (inactive) | 0.567 (inactive) | 1.08 | -0.198
COCC(=C=CC[C@H](O)c1ccccc1OCCO)CCO | 0.474 | -0.233 | 0.304 | -0.48 | -0.0001 | -0.853 | -0.624 (inactive) | -0.345 | -0.654 | -0.323 (inactive) | -0.504 | -0.547 (inactive) | -0.251 (inactive) | -0.799 (inactive) | 0.26 (inactive) | 0.338 (inactive) | -0.135 (inactive) | -0.113 (inactive) | -0.672 | -0.252
